Results published in PubChem BioAssay.
Active and inactive are the calls of the source.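 Rule for the calls, unless noted: active = NADPH fluorescence slope more negative than the mean of all samples by about 3 SD, 99.7% confidence; inactive = the rest.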

Experiments:
[1] = inhibitors of TNFa-induced NFkB p65 translocation, primary screen, imaging, HUVEC, MLSMR starter and 10KST1 sets (AID 438;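 active = inhibition above 20% together with a positive visual image hit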;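 note: compound added about 3h40 before a 20 min TNFalpha stimulation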;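 for inhibition: signal is the nuclear over cytoplasmic p65 intensity ratio per well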); conditions: HUVEC TNFa-induced p65 nuclear translocation; cell count: measured here: nuclei count (cytotoxicity indicator), at 2.08 µM; inhibition: at 2 µM, stronger effect = higher value, 0% TNFa-plus-vehicle, 100% no-TNFa wells
[2] = inhibitors of mutant huntingtin aggregation, primary screen, imaging, exon1htt(103Q)mCFP cells, high-content imaging (AID 483;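 active = visual image review flags a hit and inhibition of aggregation exceeds 20%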;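 note: compound exposure lasted 3 days before fixation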;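 for nuclei count: percent of the per-plate median nuclei count of sample wells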); conditions: exon1htt(103Q)mCFP cell line, aggregate imaging, at 2 µM; inhibition of aggregation: stronger effect = higher value; nuclei count: measured here: cell count, toxicity
[3] = inhibitors of E-selectin induction by TNFa, primary screen, imaging, HUVEC, immunofluorescence, MLSMR starter and 10KST1 sets (AID 487;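 active = visually confirmed hit in the image check and inhibition above 20%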;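 for inhibition: signal is fraction of cell area covered by stained E-selectin grains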;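 for nuclei count: 100% = median nuclei count of all wells on the same plate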); conditions: HUVEC TNFalpha-induced E-selectin immunofluorescence imaging, at 2 µM; inhibition: stronger effect = higher value; nuclei count: measured here: cell number, toxicity
[4] = biological target: Voltage-gated potassium channel subunit beta-2 (Rattus norvegicus) (UniProt P62483); test: KvBeta enzyme negative modulators, primary screen, biochemical, NADPH fluorescence (AID 622;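 active = fluorescence slope higher than the sample average by over 3 SD, cut at about -0.22 in these data, passing the limit was not always enough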;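 note: slope of raw intensity against log time taken from 70 to 1610 s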); conditions: recombinant KvBeta, 4-cyanobenzaldehyde reduction, at 10 µM, stronger effect = higher value
[5] = biological target: Voltage-gated potassium channel subunit beta-2 (Rattus norvegicus) (UniProt P62483); test: KvBeta positive modulators, primary screen, biochemical, NADPH fluorescence (AID 623); conditions: Recombinant KvBeta, NADPH fluorescence decrease slope, 10 min; at 10 µM; stronger effect = lower value;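 note: fluorescence intensity change per second fitted from 20 to 320 s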
[6] = biological target: Alpha-2C adrenergic receptor (Homo sapiens) (UniProt P18825); test: modulators of alpha2C/GIRK thallium flux, primary screen, cell-based, HEK293 alpha2C/GIRK1/2 (AID 624;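 active = fluorescence slope after compound addition differing from the mean of all screened samples at 99.7% confidence, in either direction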;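 note: slope of fluorescence ratio to pre-addition baseline per second over 15 to 24 s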); conditions: thallium flux BTC fluorescence, at 10 µM, actives lie on both sides
[7] = inhibitors of Sendai virus-induced IRF3 signaling, primary screen, TLR/RLR signaling modifier project, cell-based, Sendai virus stimulus, luciferase, 10K MLSCN set (AID 602276;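 active = inhibition at or above 50% at 10 µM; inactive = inhibition below 50%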;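 note: firefly luciferase from ISG56 promoter only with Renilla not read in this screen; 0% = Sendai virus plus DMSO and 100% = medium plus DMSO without virus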); conditions: HEK293 RL24 IRF3 luciferase reporter, at 10 µM, stronger effect = higher value
[8] = inhibitors of poly I:C-induced TLR3 signaling, primary screen, cell-based, poly I:C stimulus, luciferase, 10K MLSCN set (AID 602277;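 active = inhibition of the reporter signal at or above 50%; inactive = inhibition below 50%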); conditions: HEK293-TLR3 RL24 IRF3 luciferase reporter, at 10 µM, stronger effect = higher value

Alpha-2C adrenergic receptor (Homo sapiens), sequence (P18825 whole entry, looked up): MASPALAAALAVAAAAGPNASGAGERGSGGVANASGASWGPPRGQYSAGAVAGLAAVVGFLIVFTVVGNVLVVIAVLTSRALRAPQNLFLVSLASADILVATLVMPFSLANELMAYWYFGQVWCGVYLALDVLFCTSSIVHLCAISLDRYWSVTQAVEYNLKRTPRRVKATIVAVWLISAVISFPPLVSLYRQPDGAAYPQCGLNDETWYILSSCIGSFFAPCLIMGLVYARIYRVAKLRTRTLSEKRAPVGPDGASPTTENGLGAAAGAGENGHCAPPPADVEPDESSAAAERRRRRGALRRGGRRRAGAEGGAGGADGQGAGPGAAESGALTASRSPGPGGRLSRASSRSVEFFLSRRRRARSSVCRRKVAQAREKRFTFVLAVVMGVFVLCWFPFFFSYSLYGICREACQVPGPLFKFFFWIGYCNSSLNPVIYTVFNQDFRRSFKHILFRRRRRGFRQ
Voltage-gated potassium channel subunit beta-2 (Rattus norvegicus), sequence (P62483 whole entry, looked up): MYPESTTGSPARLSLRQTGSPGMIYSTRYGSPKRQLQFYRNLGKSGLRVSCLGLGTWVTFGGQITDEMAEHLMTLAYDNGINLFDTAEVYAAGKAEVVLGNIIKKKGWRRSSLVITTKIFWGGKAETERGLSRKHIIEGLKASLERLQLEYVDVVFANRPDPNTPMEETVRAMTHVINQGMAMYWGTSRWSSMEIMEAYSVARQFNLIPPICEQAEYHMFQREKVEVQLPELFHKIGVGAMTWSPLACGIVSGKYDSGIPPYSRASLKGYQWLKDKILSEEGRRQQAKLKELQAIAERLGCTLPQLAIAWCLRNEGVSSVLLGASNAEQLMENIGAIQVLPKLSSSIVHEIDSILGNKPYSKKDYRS

SMILES	cell count [1]	inhibition [1]	inhibition of aggregation [2]	nuclei count [2] [%]	inhibition [3]	nuclei count [3] [%]	fluorescence slope [4]	NADPH fluorescence slope [5]	slope [6]	inhibition [7]	inhibition [8]
Cc1cc(Cl)cc2c1NC(=O)[C@]21[C@@H]2C(=O)N(Cc3ccccc3)C(=O)[C@@H]2[C@@H]2CCCN21	556	-18.1% (inactive)	-7.5% (inactive)	115	-65.1% (inactive)	107	-0.619 (inactive)	-3.2e-05 (inactive)	0.00523 (inactive)	15.5% (inactive)	27.9% (inactive)
CCn1c(Cc2ccccc2)nnc1SCC(=O)Nc1cc(C)on1	629	-3.3% (inactive)	5.6% (inactive)	102	-15.6% (inactive)	112	-0.513 (inactive)	-3.3e-05 (inactive)	0.0074 (inactive)	-8.42% (inactive)	23% (inactive)
CCn1cc(SCC(=O)Nc2cc(C)on2)c2ccccc21	760	-15.1% (inactive)	-0.1% (inactive)	60.4	29.9% (inactive)	86.4	-0.494 (inactive)	-2.7e-05 (inactive)	0.00702 (inactive)	26.7% (inactive)	25.1% (inactive)
CN(C)C(=O)N1CCN(C(=O)c2ccco2)CC1	827	-15.9% (inactive)	17.6% (inactive)	99.6	-69.2% (inactive)	114	-0.601 (inactive)	5.7e-06 (inactive)	0.00702 (inactive)	-4.34% (inactive)	19.5% (inactive)
COCCn1c(SCC(=O)N(C(C)C)C(C)C)nnc1-c1cc2ccccc2cc1O	362	0% (inactive)	25.9% (inactive)	88.5	-1% (inactive)	97.7	-0.366 (inactive)	1.3e-05 (inactive)	0.00457 (inactive)	11.9% (inactive)	20.1% (inactive)
CCOc1ccc(C2CC(c3cccc(OC)c3)Nc3nc(N)nn32)cc1 (centres undefined)	562	5.4% (inactive)	15.4% (inactive)	100	36.3% (inactive)	97.4	-0.619 (inactive)	7.9e-07 (inactive)	0.00629 (inactive)	-7.71% (inactive)	-1.03% (inactive)
CC1=CCC2C(=O)N(c3nc(C)cc(C)n3)C(=O)C2C1 (centres undefined)	332	4.2% (inactive)	9% (inactive)	85.6	-124% (inactive)	105	-0.53 (inactive)	-7.2e-05 (inactive)	0.00507 (inactive)	12.7% (inactive)	21.2% (inactive)
CCS(=O)(=O)N1CCCC(C(=O)NCCc2ccc(OC)c(OC)c2)C1 (centres undefined)	709	-12.8% (inactive)	-9.5% (inactive)	111	45.8% (inactive)	109	-0.43 (inactive)	4.5e-06 (inactive)	0.00594 (inactive)	-5.06% (inactive)	-6.59% (inactive)
CCOc1ccccc1C(=O)NCc1ccc2c(c1)OCO2	414	1.1% (inactive)	-12.2% (inactive)	98.8	-18.7% (inactive)	94.7	-0.388 (inactive)	-3.6e-05 (inactive)	0.00485 (inactive)	10.4% (inactive)	-6.17% (inactive)
O=C(O)c1ccc(-c2ccc(O)c(F)c2)cc1	677	1.3% (inactive)	11% (inactive)	89.9	-11.2% (inactive)	104	-0.59 (inactive)	-4.3e-05 (inactive)	0.0076 (inactive)	-3.64% (inactive)	17.3% (inactive)
CCOC(=O)C1CCCN(C(=O)c2ccc(CS(=O)(=O)c3ccc(Br)cc3)o2)C1 (centres undefined)	509	-3% (inactive)	-0.5% (inactive)	108	-61.3% (inactive)	111	-0.422 (inactive)	-7.7e-05 (inactive)	0.00523 (inactive)	4.84% (inactive)	25.8% (inactive)
CCN(CC)S(=O)(=O)c1ccc(F)c(C(=O)NCCC(C)C)c1	497	-22% (inactive)	37.4% (inactive)	79.2	-22.3% (inactive)	99.2	-0.353 (inactive)	-1.6e-05 (inactive)	0.00438 (inactive)	-18.3% (inactive)	-20.2% (inactive)
CCCCc1noc2c1/C(=N\O)CC(c1ccccc1)C2 (centres undefined)	365	2% (inactive)	11.5% (inactive)	106	-65.5% (inactive)	94.1	-0.446 (inactive)	-5.9e-05 (inactive)	0.0073 (inactive)	-46.5% (inactive)	-152% (inactive)
CCCc1ccc(Oc2cn[nH]c2-c2ccc(O)c(C)c2O)cc1	679	5.8% (inactive)	11% (inactive)	98	16% (inactive)	104	-0.602 (inactive)	-1.2e-05 (inactive)	0.00642 (inactive)	-1.06% (inactive)	-27.9% (inactive)
